ELG1 DNA repair: inhibitors of ELG1-dependent DNA repair in HEK293T cells; HEK293T ELG1-luciferase reporter, luminescence, 16 h; DNA damage induced by 5-fluorouridine; Potency, µM (highest dose often 46.1 µM), for the others: top-dose activity change, negative = inhibition, most hits filed as inhibitors; 330,000 compounds, 2.3% hits; AID 504467; further: on the % scale 0 is the no-effect control and ±100 the full control effect; nearly all actives have a fitted effect of over 55% in size
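Cells (2,000 per well) received 5-fluorouridine plus test compound or DMSO and were incubated 16 hr at 37 °C, 5% CO2. Luciferase activity was read by luminescence 30 min after ONE-Glo addition; signal suppression marked inhibition of damage-induced ELG1 function.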
KB-3-1 cytotox: kills parental KB-3-1 adenocarcinoma cells | KB-3-1 viability, CellTiter-Glo ATP luminescence, 72 h | Potency, µM (top dose mostly 46.1 µM), hits mostly cytotoxic | 400,000 compounds, 1.4% hits; further: on the % scale 0 is the no-effect control and ±100 the full control effect; nearly all actives have a fitted effect of over 60% in size
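Multi-concentration cytotoxicity screen in KB-3-1 cells grown in DMEM lacking phenol red with 10% FBS. After 72 h at 37 °C with compound, ATP-dependent luminescence was recorded.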
MCF10A rerep: induces DNA re-replication in MCF 10a normal breast cells. 350,000 compounds, 2.9% hits. MCF 10A DNA re-replication, Hoechst nuclear intensity, 48 h. Potency, µM (top dose mostly 46.1 µM), for inactives: at the highest dose activity, positive = re-replication, usual class: activators; further: % of control where 0% means no effect; nearly all actives have a fitted effect of over 50% in size
KB-V1 cytotox: KB-V1 MDR subline cytotoxicity; KB-V1 MDR cells viability, CellTiter-Glo, 72 h; Potency, µM (doses to about 46.1 µM), usual class: cytotoxic; 400,000 compounds, 3.4% hits; further: on the % scale 0 is the no-effect control and ±100 the full control effect; nearly all actives have a fitted effect of over 60% in size
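Cytotoxicity via CellTiter-Glo luminescence after 72 h compound exposure at 37 degrees C. Cells: drug-selected KB-V1 line, DMEM phenol-red free plus 10% FBS. Compounds tested at multiple concentrations; normalized data fitted to concentration-effect curves.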
SW480 rereplic: inducers of DNA re-replication in SW480 colon cancer cells; SW480 DNA re-replication, Hoechst DNA content imaging, 48 h; Potency, µM (highest dose often 46.1 µM), inactives show at the top dose re-replication activation, actives largely listed as activators; 340,000 compounds, 1.8% hits; further: % of control where 0% means no effect; nearly all actives have a fitted effect of over 55% in size
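Image-based read-out: total Hoechst fluorescence of nuclei (405 nm excitation, 500-530 nm emission), with hits raising the fraction of high-intensity nuclei. SW480 colon cells incubated 48 hr with compounds at 37 C.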
Active calls of the source: *; i = inactive; ? = inconclusive; · = no result shown; [ ] = dose if it differs, or a comment. In the library only some 8.1% were active in any assay of this set; here they are far more common. The call rests on the fitted dose curve; in most records, active means well fitted curve in the direction sought with a large enough effect; inconclusive means small, poorly fitted or top-dose-only effect, or another doubt; inactive means no such curve, though single readings can be large; an effect the other way counts as inactive or inconclusive. Potency means the concentration at half of the fitted maximal effect.

SMILES	ELG1 DNA repair	KB-3-1 cytotox	MCF10A rerep	KB-V1 cytotox	SW480 rereplic
COc1ccc(-c2nnc3ccc(SC(C(C)=O)C(C)=O)nn23)cc1OC	?	i	?	i	26%
OCCN1CCN(C2CCC(c3ccc(F)cc3)c3ccc(F)cc32)CC1 (configuration not stated)	·	?	21µM*	?	?
COc1cccc(CSc2nc3n(n2)C(CC(C)C)C(C(=O)Nc2ccccc2C)=C(C)N3)c1 (configuration not stated)	·	i	·	i	·
COc1ccc(-c2nc(SCC(=O)NCc3ccco3)c(-c3ccccc3)[nH]2)cc1OC	9.2µM*	i	21µM*	i	1%
COc1ccc(OC)c(Nc2nc3ccccc3n3c(C)nnc23)c1	·	i	·	i	·
CCN(CC)S(=O)(=O)c1cccc(-c2nnc(SCCOc3ccc(Cl)cc3)o2)c1	21µM*	?	20%	?	18%
CCCCNC(=O)CCn1c(=O)c2ccccc2n(Cc2cccc(Cl)c2)c1=O	·	i	·	i	·
CCCN1C(=O)c2ccccc2NC1c1ccc(Cl)c(Cl)c1 (configuration not stated)	2%	?	16%	i	0%
CCOc1ccc2nc(NC(=O)C3CCCN(S(=O)(=O)c4cccc5nonc45)C3)sc2c1 (configuration not stated)	23µM*	i	0%	?	10%
O=C(c1cccc(F)c1)N1CCN(Cc2ccc3c(c2)OCO3)CC1	-16%	i	9%	i	1%
CCC1CN(C(=O)Nc2ccc(C(=O)O)cc2)c2cc(Cl)ccc2O1 (configuration not stated)	·	i	·	?	·
CC(=O)N1CCN(c2ccc(NCc3ccc(-c4ccc(Br)cc4)o3)cc2)CC1	-7%	9.2µM*	23µM*	i	13µM*
COc1ccc(-c2cc3nc(-c4ccccc4)cc(N4CCC5(CC4)OCCO5)n3n2)cc1	21µM*	i	20%	i	23µM*
CCCNC(=O)C1(C)CCN(CCS(=O)(=O)c2ccc(C)cc2)C1 (configuration not stated)	·	i	·	i	·
CCCCn1ccnc1C(=O)c1cccc(S(=O)(=O)N2CC(C)CC(C)C2)c1 (configuration not stated)	21µM*	?	29%	?	?
CN(C)CCCNc1ncnc2scc(-c3ccccc3)c12	-2%	i	1%	i	0%
COc1cc2c(cc1NC(=O)C(C)OC(=O)C1CC(=O)N(Cc3ccco3)C1)oc1ccccc12 (configuration not stated)	?	i	?	i	-1%[9.22 µM]
O=C(C=Cc1ccccn1)c1ccccc1	·	?	3.3µM*	i	?
CC(C)(C)CC(=O)Nc1nnc(C(F)(F)F)s1	-13%	i	-1%	i	8%
O=C(NCc1ccccc1Cl)c1cc2ccccc2o1	·	i	·	i	·
O=C(CN1CCN(c2ncc(C(F)(F)F)cc2Cl)CC1)NCCNc1ncc(C(F)(F)F)cc1Cl	?	i	18µM*	?	?
Cc1ccc(-n2c(SCC(=O)Nc3cccc(S(N)(=O)=O)c3)nc3ccccc32)cc1	?	15µM*	16µM*	i	17%
COc1ccc(CN2C(=O)[C@H]3Cc4c([nH]c5ccccc45)C(C)(C)N3C2=O)cc1	·	?	9.2µM*	?	-4%
O=C(Cc1c(F)cccc1Cl)NNC(=O)c1ccccc1Cl	15%	i	11%	i	-14%
CC(=O)c1c(C)[nH]c(C(=O)OCc2c(F)cccc2Cl)c1C	7.3µM*	i	10%	i	14%
SMILES	ELG1 DNA repair	KB-3-1 cytotox	MCF10A rerep	KB-V1 cytotox	SW480 rereplic
CCOc1ccc(NC(=O)NCCCn2c(C)nc3cc(C)c(C)cc32)cc1	?	i	4%	23µM*	7%
CCCc1c(NC(=O)Nc2ccc(Cl)cc2Cl)cnn1-c1ccccc1	?	?	?	?	15µM*
CC(=O)Nc1sc2c(c1C(c1ccncc1)N1CCOCC1)CCCC2 (configuration not stated)	?	i	-1%	i	0%
O=C(Nc1ccc(F)c(Cl)c1)Nc1c[nH]c(=O)[nH]c1=O	·	i	·	i	·
Cc1ccc(CN2CC(=O)N3[C@H]4c5cc(C)ccc5OC[C@@H]4[C@H](c4ccccc4)[C@]3(C)C2=O)cc1	-25%	?	6%	i	21%
CC(=O)c1sc(Nc2ccccn2)nc1C	?	15µM*	17%	?	-1%
COc1ccc(CN2CCN(C(=O)c3cccc4ccccc34)CC2)cc1Br	?	i	19%	i	-4%
CC(=O)c1cccc(NC(=S)NC(=O)c2ccccc2C)c1	1%	i	1%	i	-2%
Cc1ccccc1CN(c1ccc(C(=O)Nc2ccccc2C(=O)NCc2ccco2)cc1)S(C)(=O)=O	7.3µM*	i	21%	8.2µM*	-12%
CCCNC(=O)c1noc2c1CCc1ccccc1-2	?	i	-2%	i	-5%
Cc1ccccc1OC(=O)CSc1nnc(-c2cccs2)o1	·	i	·	?	·
O=C(CSc1ccc(Br)cc1)NCC(c1cccs1)N1CCOCC1 (configuration not stated)	-24%	16µM*	10%	?	3%
CCC/C(C#Cc1ccsc1)=C1/c2ccccc2C(=O)N1c1ccccc1	?	i	23µM*	?	?
O=C(CCN1CCCCC1=O)NC1CCCc2c1cnn2-c1ccccc1F (configuration not stated)	3%	i	-1%	i	-6%
CC(=O)n1c2ccccc2c2ccccc21	-28%	i	?	i	-10%
COc1cccc(N(CC(=O)N2CCCCCC2)S(C)(=O)=O)c1	5%	i	0.82µM*	i	-11%
CCN(CC)C(=O)CNC(=S)N(CCCN1CCOCC1)Cc1cccs1	20%	i	17%	7.3µM*	-154%
CCc1c(C2CC2)ncn1Cc1cccc(-c2ccccc2)c1	·	15µM*	·	i	·
O=c1c2cn(Cc3ccccc3)c3ccccc3c-2nn1Cc1ccc(F)cc1Cl	16%	i	0%	i	0%
C[C@@H]1CN([C@@H](C)CO)C(=O)CCCn2nncc2CO[C@H]1CN(C)S(=O)(=O)c1ccc(-c2ccccc2)cc1	·	i	·	i	·
CN1CCc2nc(NC(=O)COc3ccc4ccccc4c3)sc2C1	-2%	?	13µM*	?	?
COc1ccccc1N1CCN(C(=O)CCCCCn2c(=S)[nH]c3cc4c(cc3c2=O)OCO4)CC1	·	i	·	i	·

Source: PubChem BioAssay (National Center for Advancing Translational Sciences (NCATS))
